Legend:
Assay type in all cases: functional
Plasmodium falciparum [1] = assay: GSK_TCMDC: Inhibition of Plasmodium falciparum 3D7 in whole red blood cells, using parasite LDH activity as an index of growth. Test compounds present at 2uM
Plasmodium falciparum [2] = assay: GSK_TCMDC: Inhibition of Plasmodium falciparum Dd2 in whole red blood cells, using parasite LDH activity as an index of growth. Test compounds present at 2uM
HepG2 = assay: GSK_TCMDC: Percent inhibition of human HepG2 cell line. Test compounds present at 10uM.

Row | SMILES | Inhibition (Plasmodium falciparum [1]) | Inhibition (Plasmodium falciparum [2]) | Inhibition (HepG2)
1 | CCOc1ccc2nc3cc([N+](=O)[O-])ccc3c(N)c2c1 | 99% | 100% | 67%
2 | CCC1CCCCN1S(=O)(=O)c1ccc(OC)c(N2CCN(C(=O)C(Cl)(Cl)Cl)CC2)c1 (stereo not given) | 89% | 29% | 9%
3 | Cl.O=C(N[C@@H](Cc1ccccc1)[C@H](O)CNC1CCCc2ccccc21)c1cc(C2CCCC2)cc(N2CCCC2=O)c1 (stereo not given in full) | 97% | 99% | 31%
4 | Nc1cccc(CNCc2ccc(-c3ccc(-c4nc5ccccc5[nH]4)s3)cc2)c1.O=C(O)C(F)(F)F | 100% | 93% | 12%
5 | Cc1cc(C2CCN(CCCCNC(=O)c3ccc(-c4ccc(C#N)cc4)cc3)CC2)c(C)cc1O | 96% | 96% | 27%
6 | CN1CCN(CCCN(Cc2ccc(-c3ccc(CNCCc4ccccc4)cc3)cc2)C(=O)c2cccs2)CC1.O=C(O)C(F)(F)F | 98% | 78% | 32%
7 | COc1ccc(CNC2Cc3ccccc3C2)cc1-c1ccc(S(=O)(=O)NCc2cccnc2)s1.O=C(O)C(F)(F)F | 91% | 18% | 49%
8 | CCOc1ccc2nc(C)cc(N/N=C/c3ccccc3[N+](=O)[O-])c2c1 | 100% | 99% | 91%
9 | CCCc1ccc(C(=O)N2C(c3nccs3)C(C(N)=O)CC2(CC(C)C)C(=O)O)cc1 (stereo not given) | 94% | 80% | 16%
10 | CC(Cc1ccc(CNC(=O)c2ccc(CC(C)NCCc3cccc(Cl)c3)cc2)cc1)NCCc1cccc(Cl)c1 (stereo not given) | 99% | 66% | 99%
11 | Cc1cc(C)c(NC(=O)NC2CCN(CCCCCNC(=O)/C=C/c3ccc(Cl)c(Cl)c3)C2)c(C)c1 (stereo not given) | 99% | 48% | 23%
12 | CC1(CCCCN2CCC(Cc3ccccc3)CC2)C(=O)Nc2ccccc21.Cl (stereo not given) | 100% | 28% | 66%
13 | CC(=O)Nc1ncc(C(=O)Nc2ccc(-c3cccc(-c4nc5cc(F)ccc5[nH]4)c3)cc2)s1 | 100% | 85% | 47%
14 | O=C(Nc1ccc(-c2cccc(-c3nc4cc(F)ccc4[nH]3)c2)cc1)Nc1ccsc1 | 100% | 51% | 34%
15 | O=C(NCc1ccc(F)cc1)c1ccc(N2CCN(c3ccncc3)CC2)cn1.O=C(O)C(F)(F)F | 98% | 81% | 7%
16 | O=C(C1CC1c1ccccc1)N(Cc1ccc(-c2ccc(CNCCc3ccccc3)cc2)cc1)C1CCNCC1.O=C(O)C(F)(F)F (stereo not given) | 96% | 39% | 36%
17 | COc1ccc(CNC(=O)c2cc3c(=O)n4ccccc4nc3n(CCc3ccccc3)c2=N)cc1 | 99% | 22% | 26%
18 | C[C@H](Cc1ccc(OCCCCCOc2ccc(C[C@@H](C)NC[C@H](O)c3cccc(Cl)c3)cc2)cc1)NC[C@H](O)c1cccc(Cl)c1.Cl | 99% | 100% | 99%
19 | O=C(Nc1ccc(Cl)cc1)N1CCN(C2CCCCC2)CC1 | 93% | 0% | 17%
20 | CN1CCCC(OC(=O)c2ccccc2)C1 (stereo not given) | 100% | 0% | 4%

Row | SMILES | Inhibition (Plasmodium falciparum [1]) | Inhibition (Plasmodium falciparum [2]) | Inhibition (HepG2)
21 | Cl.N#Cc1ccc2c(c1)CCN(CCC1CCC(NC(=O)/C=C/c3cc(Br)cs3)CC1)CC2 (stereo not given) | 93% | 1% | 3%
22 | CCn1ccc2c(N3CCCS3(=O)=O)cc(C(=O)N[C@@H](Cc3ccccc3)[C@H](O)CNC(C)(C)c3cccc(OC)c3)cc21 | 99% | 98% | 20%
23 | CN(C(=O)Nc1ccc(F)cc1)C1CCN(CCCCCNC(=O)/C=C/c2ccc(Cl)c(Cl)c2)CC1 | 89% | 0% | 38%
24 | COc1cc(C(F)(F)F)nc2c(CNCCCNc3cc(=O)c4ccccc4[nH]3)scc12.Cl | 92% | 16% | 0%
25 | CC(=O)Nc1cc(C(=O)Nc2cccc(-c3cccc(-c4nc5cc(C(F)(F)F)ccc5[nH]4)c3)c2)ccc1C | 97% | 43% | 56%
26 | CCOc1cc(CC)ccc1C1CCN(CCN2CCC(NC(=O)c3ccc(-c4ccc(C(C)=O)cc4)cc3)CC2)CC1 | 100% | 8% | 25%
27 | Cc1ccc(NC(=O)c2cc(Br)cc(N3CCCN(C)CC3)c2)cc1F.O=C(O)C(F)(F)F | 87% | 1% | 15%
28 | CS(=O)(=O)c1ccccc1CNC(=O)c1cccc(-c2ccc(-c3nc4cc(C(F)(F)F)ccc4[nH]3)cc2)c1 | 95% | 7% | 86%
29 | Cc1cccc2nc(-c3ccc(-c4ccc(CN5CCN(CCO)CC5)cc4)s3)[nH]c12.O=C(O)C(F)(F)F | 92% | 47% | 34%
30 | CCCC(=O)NC(c1ccc(C(C)C)cc1)c1ccc2cccnc2c1O (stereo not given) | 90% | 37% | 50%
31 | CN1CCN(c2ccnc3ccc(NC(=O)Nc4cccc5ccccc45)cc23)CC1 | 100% | 96% | 0%
32 | O=C(CSc1nccn1Cc1ccco1)Nc1cc(C(F)(F)F)ccc1Cl | 91% | 66% | 9%
33 | COc1ccc2nccc([C@@H](O)CN3CCC(NC(=O)c4cc5c(F)cc(F)cc5[nH]4)CC3)c2n1 | 100% | 74% | 32%
34 | O=C(NC1CCN(Cc2ccccc2)CC1)c1ccc(-c2nc3cc(Cl)c(Cl)cc3[nH]2)c(F)c1 | 100% | 83% | 4%
35 | CCC(=O)NC(c1ccco1)c1cc(Cl)c2cccnc2c1O (stereo not given) | 89% | 74% | 58%
36 | COc1ccc(N2CCN(CCCCNC(=O)c3ccc(NC(=O)c4cccc(Cl)c4)cc3)CC2)c(OC)c1 | 100% | 33% | 18%
37 | C[C@H](Cc1ccc(CCc2ccc(C[C@@H](C)NC[C@H](O)c3cccc(Cl)c3)cc2)cc1)NC[C@H](O)c1cccc(Cl)c1.Cl | 95% | 92% | 100%
38 | O=C(Nc1ccc(OC(F)(F)F)cc1)NC1CCN(c2ccnc3ccccc23)C1.O=C(O)C(F)(F)F (stereo not given) | 100% | 89% | 25%
39 | COc1cc(OC)cc(-c2nc3ccc(OCCN(C)C)c(C#N)c3[nH]2)c1 | 99% | 25% | 4%
40 | CS(=O)(=O)O.FC(F)(F)COc1ccc(CCNCCCCNCCc2ccc(OCC(F)(F)F)c3ccccc23)c2ccccc12 | 99% | 70% | 100%

Row | SMILES | Inhibition (Plasmodium falciparum [1]) | Inhibition (Plasmodium falciparum [2]) | Inhibition (HepG2)
41 | COc1cc(OC)c(OC)cc1C=NN=c1cc(C)[nH]c2ccccc12 | 100% | 95% | 5%
42 | CCCC(C)Nc1nc(C)cc(N[C@@H](Cc2ccccc2)C(=O)Nc2ccccc2)n1.O=C(O)C(F)(F)F (stereo not given in full) | 100% | 67% | 50%
43 | CN(C(=O)Cc1ccc(Cl)cc1)C1CCN(CCCCCNC(=O)/C=C/c2ccc(Cl)c(Cl)c2)CC1 | 83% | 16% | 69%
44 | O=C(Nc1ccc(Cl)cn1)c1sc2ccccc2c1O | 99% | 18% | 2%
45 | Nc1ncc(-c2ccc3ncccc3c2)c(N)n1.O=C(O)C(F)(F)F | 97% | 0% | 55%
46 | COc1ccc(NC(=O)[C@H](Cc2ccccc2)Nc2cc(C)nc(NCCc3cccnc3)n2)cc1.O=C(O)C(F)(F)F | 98% | 5% | 11%
47 | COc1ccc(Cn2ncc3c4c(N)nc(N)nc4ccc32)cc1OC | 94% | 95% | 68%
48 | CCN(CCCN1CCCCC1)c1cc(C)nc(Nc2ccc(C)cc2)n1.O=C(O)C(F)(F)F | 100% | 10% | 17%
49 | COc1ccc2ncc(F)c(CCN3CCC(NCc4ccc5c(c4)CCO5)CC3)c2n1.Cl | 100% | 30% | 20%
50 | COc1cc(OC)cc(-c2nn(-c3ccc([N+](=O)[O-])cc3C#N)c(=S)n2Cc2ccco2)c1 | 100% | 100% | 11%
51 | O=C(/C=C/c1ccc(Cl)c(Cl)c1)NCCCCCN1CCC(CCNC(=O)/C=C/c2cc(C(F)(F)F)ccc2F)CC1 | 98% | 46% | 25%
52 | Oc1c(C(Nc2ccccn2)c2ccco2)cc(Cl)c2cccnc12 (stereo not given) | 87% | 65% | 41%
53 | Cl.NCc1ccc(Nc2nccc(Nc3ccc(-c4ccccc4)cc3)n2)cc1 | 100% | 98% | 47%
54 | CCCNCc1ccc(-c2ccc(CN(CCOC)C(=O)CCC(=O)c3ccc(OC)c(F)c3)cc2)nc1.O=C(O)C(F)(F)F | 100% | 47% | 13%
55 | O=C(N[C@H]1CCN(Cc2ccc(OCCCN3CCCCC3)cc2)C1)c1ccc(Oc2ccccc2)cc1 | 96% | 11% | 56%
56 | CN1CCN(c2ccc(Nc3ccnc4ccc(-c5ccccc5)cc34)cc2)CC1 | 100% | 100% | 20%
57 | COc1cccc(Cc2c(C)nc3nc(N)nc(N)c3c2C)c1.Cl | 95% | 1% | 65%
58 | Cc1ccc(-c2cc(C(=O)Nc3ccc(S(=O)(=O)N4CC(C)OC(C)C4)cc3)[nH]n2)c(O)c1 (stereo not given) | 91% | 98% | 16%
59 | Cl.Clc1ccc2c(N3CCN(CCN4CCN(c5ccnc6cc(Cl)ccc56)CC4)CC3)ccnc2c1 | 99% | 100% | 10%
60 | CCC[C@@H]([C@@H](CC1CCC(C)CC1)C(=O)N[C@@H](CO)C(=O)Nc1nccs1)N(O)C=O (stereo not given in full) | 100% | 84% | 0%

Reference: ChEMBL document CHEMBL1157539, “Thousands of chemical starting points for antimalarial lead identification” (Nature, 2010)
